hcDAF12 agonist = H. contortus DAF-12 nuclear receptor activators, primary screen, cell-based, luminescence, HEK293, lit1-tk-luc reporter; HEK293 hcDAF-12 lit1-tk-luc reporter; 0% DMSO, 100% Δ7-dafachronic acid; activation, % at 6.8 µM; actives 1.4% (n = 370,000);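 active = activation above the mean of all tested compounds plus 3 SD, cut at about 5.5% in these data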
FXN GAA850 act = FXN promoter activators, primary screen, cell-based, luciferase luminescence, HEK293 lucGAA850 | activation, % at 6 µM | actives 0.56% (n = 360,000) | AID 540364, 2011 | HEK293 lucGAA850 FXN promoter luciferase reporter, 24 h; percent of 10 µM SAHA response;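 active = activation above the average of all compounds screened plus 3 SD, cutoff fixed separately per campaign, cut at about 7.5% in these data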
hgDAF12 agonist = H. glycines DAF-12 receptor agonists, primary screen, cell-based, luminescence, HEK293, GAL4 fusion, UAS-luciferase; Nuclear hormone receptor DAF-12 (Heterodera glycines), GAL4 fusion; HEK293 GAL4-hgDAF12 UAS-luciferase reporter, agonist luminescence; normalized to butyrate control; activation, % at 6.8 µM; actives 1.8% (n = 370,000);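 active = activation above a cutoff set at the mean of all screened compounds plus 3 SD, cut at about 10% in these data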
DAX1 inh-1 = DAX1 (NR0B1) inhibitors on StAR promoter, primary screen, cell-based, luminescence, SF-1 (NR5A1), full-length DAX-1 | inhibition, % at 6.8 µM | AID 652010, 2013 | HEK293T StAR-luciferase reporter, SF-1/DAX-1 repression relief | actives 1.1% (n = 370,000);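 active = inhibition above the mean over all tested compounds plus 3 SD, cut at about 3.6% in these data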;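 also: higher inhibition means more luminescence from relief of DAX-1 repression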
ssDAF-12 act = S. stercoralis DAF-12 nuclear receptor activators, primary screen, cell-based, luminescence, HEK293, GRIP1 co-expression, lit1-tk-luc | HEK293 ssDAF-12/GRIP1 lit1-tk-luc reporter; % of 3 µM dafachronic acid response | activation, % at 6.8 µM | actives 1% (n = 370,000);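 active = activation above the mean over all tested compounds plus 3 SD, cut at about 0.9% in these data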
DAX1 inh-2 = DAX1 (NR0B1) inhibitors, primary screen, cell-based, HEK293, Gal4-DAX1, luciferase luminescence; Nuclear receptor subfamily 0 group B member 1 (Homo sapiens), P51843; HEK293 Gal4-DAX1 luciferase reporter; inhibition, % at 6.75 µM; actives 0.99% (n = 340,000); AID 504766, 2011;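 active = inhibition above the mean over all tested compounds plus 3 SD, cut at about 4.2% in these data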;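 also: inhibition shows as a rise in luminescence from relieved DAX1 repression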
Target sequence (P51843 207-470 limits assumed): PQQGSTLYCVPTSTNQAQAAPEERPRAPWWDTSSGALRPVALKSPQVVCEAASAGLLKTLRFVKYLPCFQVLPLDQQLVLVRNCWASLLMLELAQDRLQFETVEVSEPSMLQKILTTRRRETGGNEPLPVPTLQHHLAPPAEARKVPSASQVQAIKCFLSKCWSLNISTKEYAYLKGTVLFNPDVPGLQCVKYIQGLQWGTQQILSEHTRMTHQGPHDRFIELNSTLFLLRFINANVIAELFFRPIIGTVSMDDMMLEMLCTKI
Each line names hits and unclear results; the compound was inactive in the other large screens. Compounds with a hit are over-represented: about 4.5% of the library has one in this group of screens.

COc1ccc(OC)c(CC(=O)O)c1	none
O=C(O)Cn1cc(/C=C2\C(=O)NC(=O)N(c3ccc(Cl)cc3)C2=O)c2ccccc21	ssDAF-12 act 1.2
Cc1c(C(c2ccccc2Cl)c2c(O)c3ccccc3oc2=O)c(=O)n(-c2ccccc2)n1C (centres undefined)	DAX1 inh-2 4.3
CC(C)c1ccc(N2C(=O)NC(=O)/C(=C/c3cnc(-c4ccccc4)nc3)C2=O)cc1	none
O=C(CN1CC(c2ccccc2)CC1=O)Nc1cccc(F)c1 (centres undefined)	none
COc1cc(C2c3cc4c(c(O)c3CC3COC(=O)C32)OCO4)cc(OC)c1OC (centres undefined)	none
CN1C(=O)c2ccccc2NC(=O)C1Cc1ccccc1 (centres undefined)	DAX1 inh-2 4.9
Nc1c2c(nc3sc4c(c13)CCCC4)CCCC2	hgDAF12 agonist 10.8
COc1cc(O)c(C(=O)O)c(-c2cc(O)c(O)cc2C)c1	none
O=P1(NCCCl)OCCC(OO)N1CCCl (centres undefined)	none (no result: FXN GAA850 act, DAX1 inh-2)
COc1ccc(CCN)cc1S(N)(=O)=O	none (no result: FXN GAA850 act, DAX1 inh-2)
Cc1nn(Cc2ccccc2)c(C)c1C=C1C(=O)NC(=S)NC1=O	hcDAF12 agonist 6.1
COC(=O)C(O)(c1ccc(NC(=O)Oc2ccccc2)cc1)C(F)(F)F (centres undefined)	DAX1 inh-2 5.5
Cc1cc([P+](=O)O)c(C)n1-c1ccc(Br)cc1	ssDAF-12 act 1.5
OCC#CC[N+]1(CC#Cc2ccccc2)CCOCC1	DAX1 inh-2 4.3
O=C1NCN(c2ccccc2)C12CCN(C(c1ccnc3ccccc13)c1nnnn1C1CCCC1)CC2 (centres undefined)	none (no result: FXN GAA850 act, DAX1 inh-2)
CCC(C)N1C(=O)/C(=C\c2cc3c4c(c2)CCCN4CCC3)C(=O)NC1=S (centres undefined)	none
CC(C)N(C(=O)CCl)c1ccccc1	none
O=C(c1cc2cc(F)ccc2[nH]1)N1CCC2(CC1)OCCO2	ssDAF-12 act 1.8
COc1cc(CN2CCNCC2)cc(OC)c1OC	ssDAF-12 act 1.0
Cc1ccsc1C(=O)C1CCCN(CCO)C1 (centres undefined)	DAX1 inh-2 4.8
O=C(Nc1cc(Cl)cc(Cl)c1)N1Cc2ccccc2-n2nncc2C1	none
FC(F)(F)c1ccc(NC2=NCCCS2)cc1	none
O=c1cc(CN2CCNCC2)nc2sccn12	DAX1 inh-2 4.9
CSc1ncc(/C=C2/C(=O)NC(=O)N(c3ccc(C(C)C)cc3)C2=O)cn1	hcDAF12 agonist 6.4
O=C(CN1CC(c2ccccc2)CC1=O)Nc1ccc(F)cc1 (centres undefined)	DAX1 inh-2 5.2
CC(C)=CCc1c(O)cc2c(c1O)C(=O)CC(c1ccc(O)cc1)O2 (centres undefined)	none
CCOC(=O)c1ccccc1N	none
COCCO[C@H]1CC[C@@]2(C)C(=CCC3C2CC[C@@]2(C)C3CC[C@]2(C)O)C1 (some centres undefined)	hgDAF12 agonist 11
O=C1NC(=O)C(=Cc2cccc(OCCOc3ccccc3)c2)C(=O)N1	hgDAF12 agonist 11
C=C(C=O)CC1CC(O)[C@]2(C)OC3CC4OC5C[C@]6(C)O[C@]7(C)CCC8OC9C[C@]%10(C)OC%11C(C)=CC(=O)OC%11CC%10OC9C[C@@H](C)C8OC7CC6O[C@]5(C)C/C=C\C4OC3CC2O1 (some centres undefined)	none (no result: FXN GAA850 act, DAX1 inh-1, DAX1 inh-2)
Nc1nonc1OCCCCOc1nonc1N	ssDAF-12 act 3.3
COc1ccc(CN2CCNCC2)c(OC)c1OC	none
